# Bioassay records from PubChem BioAssay.
# In the library only some 6.2% were active in any assay of this set; here they are far more common.
# Lassa entry inh: inhibitors of Lassa virus binding or cell entry; Lassa virus pseudotype entry inhibition, cell reporter; Potency, µM (series often up to 37.9 µM), inactives show top-dose activity change, negative = inhibition, usual class: inhibitors; actives 1.2% (n = 300,000); AID 540256; calls by dose curve; tested in HEK293 cells; note: potency is the fitted concentration of half-maximal effect; nearly all actives have a fitted effect of over 50% in size
# FMDV antiviral: antivirals against foot and mouth disease virus. FMDV antiviral cell-based qHTS. Potency, µM (series often up to 57.9 µM), for the others: at the highest dose activity change, negative = inhibition, actives largely listed as inhibitors. actives 1.2% (n = 410,000). AID 1159524; calls by dose curve; tested in HEK293T cells; note: read-out not given here; potency is the fitted concentration of half-maximal effect; nearly all actives have a fitted effect of over 45% in size
# HCMV antiviral: blocks human cytomegalovirus replication | HFF cells, HCMV-luciferase reporter, 72 h; stronger effect = lower value | activity change, negative = inhibition, % at 57.5 µM | actives 4.5% (n = 410,000) | AID 1259415; in the data active = activity change below about -60%; inconclusive = no clear call, values can overlap the other calls; inactive = above about -39%
#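 Luciferase read-out from HCMV-luciferase-infected HFFs (MOI 1 PFU/cell) 72 h post infection at 37C; compounds added after 16 h cell attachment; activity normalized between buffer-only basal and Salinomycin (10uM) inhibitor controls.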
# Marburg entry inh: Marburg virus entry inhibition; Marburg virus pseudotyped entry inhibition, cell reporter; Potency, µM (highest dose often 37.8 µM), for the others: at the top dose activity change, negative = inhibition, actives largely listed as inhibitors; actives 1.8% (n = 300,000); AID 540276; calls by dose curve; tested in HEK293 cells; note: potency is the fitted concentration of half-maximal effect
# * marks the source's active call; other numbers are inactive results; ? = inconclusive; nt = no result given; ! = a repeat was not active; [ ] = dose if it differs, or a comment. % is set by controls: 0 for no effect and ±100 for the full control effect.
SMILES,Lassa entry inh,FMDV antiviral,HCMV antiviral,Marburg entry inh
COc1ccc(-c2c3c(nc4sc(C(=O)Nc5cc(C)on5)c(N)c24)CCC3)cc1,?,nt,?,-28%
O=C1c2[nH]nc(-c3ccccc3O)c2C(c2cccc(Cl)c2)N1Cc1ccco1 (stereo not given),?,?,14,13µM*
CCCCCCCCN1C(=O)[C@H](CC(=O)NCCc2ccccc2OC)C[C@@]2(C(=O)OC)CCCCC=C12,nt,-16%,73,nt
COc1ccccc1CN1CCCC2(CCN(C(=O)c3ccco3)CC2)C1,nt,0%,nt,nt
CCOC(=O)[C@]12Cc3cc(Cl)ccc3[C@H]1N(C)C(=O)c1ccccc12,nt,?,68,nt
CCCCOC(=O)/C=C\C(=O)NC(N)=O,?,28µM*,112,?
Cc1cccc(NC(=O)Cn2ncc3c4ccccc4n(Cc4ccccc4)c3c2=O)c1C,1%[46.1 µM],5%,9,10%[46.1 µM]
Nc1[nH]c(C(=O)c2ccccc2)c(-c2ccccc2C(F)(F)F)c1C(=O)NCCc1c[nH]c2ccccc12,nt,4%,-61*,nt
COc1ccc(CCN(C)CCCOc2ccc(S(=O)(=O)c3[nH]c4ccccc4c3C(C)C)cc2)cc1OC,nt,-29%,nt,nt
N#C/C(=C\c1ccc(F)cc1)C(=O)NCC1CCCO1 (stereo not given),-9%[46.1 µM],9%,-4,nt
CCOc1ccc(S(=O)(=O)c2c(C(=O)c3ccccc3)cnc3cc4c(cc23)OCCO4)cc1,-9%,29%,-76*,?
COC(=O)C1=C(c2cc3ccccc3s2)C[C@@H]2CC[C@H]1N2C(=O)NC1CC1,nt,-17%,-63*,nt
COCCCNc1nccc2[nH]c(-c3cccc(C)c3)nc12,nt,nt,26,nt
Clc1cccc(CNc2ncnc3c2nc2n3CCCC2)c1,?,-4%,-39,nt
NCCCCNS(=O)(=O)c1cccc2c(Cl)cccc12,nt,nt,nt,4µM*
COC(=O)C1=C(c2ccc(OCc3ccccc3)cc2)C[C@@H]2CC[C@H]1N2C(=O)NCc1ccccc1OC,nt,?,-27,nt
CCOC(CCn1c(SCc2cccc([N+](=O)[O-])c2)nc2ccccc2c1=O)OCC,4%,?,16,?
Cc1cccc(/C=C/C(=O)c2ccc(NC3=NCCCS3)cc2)c1,2%,?,-98*,?
O=C(CCCC(=O)NCc1ccc(F)cc1)NCc1ccc(F)cc1,27%,35µM*,-29,1%[46.1 µM]
Cc1ncc(CO)c(CNc2ccc(Oc3ccccc3)cc2)c1O,?,-26%,-70*,-26%[46.1 µM]
O=c1c(Cl)c(Cl)cnn1-c1ccccc1,?,?,-100*,26µM*
CCCCNC(=O)c1ccc(NC(=O)C2CCCO2)cc1 (stereo not given),3%,42%,-90*,14%
CCN1C(=O)N(S(=O)(=O)c2ccc(C)cc2)C(c2ccccc2)C(C(=O)OC)=C1C (stereo not given),nt,nt,nt,17%[14.2 µM]
COC(=O)c1c(NC(=O)/C=C/C(=O)O)sc(C)c1-c1ccc(C)c(C)c1,-21%,?,-35,?
COc1ccc(O[C@H]2C=C[C@@H](c3ccccc3)O[C@H]2COC(=O)CCC(C)=NO[C@H](C)c2cn([C@@H]3COC[C@@H]3O)nn2)cc1,26%[14.3 µM],nt,nt,-3%[14.2 µM]
SMILES,Lassa entry inh,FMDV antiviral,HCMV antiviral,Marburg entry inh
CCc1ccc2[nH]cc(S(=O)(=O)c3ccc(C(C)C)cc3)c(=O)c2c1,2%[46.1 µM],6%,2,4%[46.1 µM]
Clc1ccc(CSc2nnc(-c3ccccn3)n2Cc2cccs2)cc1Cl,nt,-5%,2,nt
CNC(=O)COc1ccccc1C(=O)Nc1ccc2c(c1)oc1ccccc12,?,14%,-69*,21µM*
O=C(O)c1ccccc1-c1cn2cc(Cl)ccc2n1,?,0%,5,-1%[46.1 µM]
Cn1c(Sc2ccc(Br)cc2)c(C=O)c2ccccc21,10µM*,?,-30,?
COc1cccc(Cn2cccc(NC(=O)Nc3cccc(C#N)c3)c2=O)c1,nt,-11%,-62*,nt
CCn1c(=O)n(CC)c2cc(N3CCCC3)c(NC(=O)c3cc(Br)ccc3OC)cc21,nt,?,-70*,nt
Cc1occc1C(=O)N/N=C/c1ccc(Cl)c([N+](=O)[O-])c1,-5%,38%,-63*,4µM*
Cc1cc(C(=O)N/N=C/c2ccc3c(c2)OCO3)c(C)n1-c1ccc(F)cc1,6%,46%,?,-13%[46.1 µM]
CN(C)NC(=S)NC(=O)C12CC3CC(CC(C3)C1)C2,-1%,-13%,28,?
COc1ccc2[nH]c3c(N4CCC(O)(c5cccc(C(F)(F)F)c5)CC4)ncnc3c2c1,?,28µM*,?,?
Cc1ccc2c(c1)cc(CN(C)Cc1nc(C)cs1)c(=O)n2C,nt,6%,nt,nt
Fc1ccc(-c2nnn(Cc3ccccc3Cl)n2)cc1,?,52%,5,?
CN(Cc1ccccn1)C(=O)c1cc(COc2ccc(F)c(F)c2)on1,nt,3%,-93*,nt
COC(=O)C1=C(c2c(C)noc2C)C[C@@H]2CC[C@H]1N2C(=O)NC1CC1,nt,-7%,-97*,nt
COc1cc(/C=N/NC(=S)Nc2cccc(C(=O)O)c2)cc(OC)c1OC,-1%,-12%,26,21%
OCC1(Cc2ccccc2C(F)(F)F)CCN(Cc2ccc3c(c2)CCO3)CC1,-5%[46.1 µM],1%,-76*,?
COc1cc(C(=O)NCCc2c[nH]c3ccccc23)ccc1OCc1c(C)noc1C,7.9µM*,?,48,-26%[46.1 µM]
COc1ccc(-c2noc(-c3ccc4c(c3)OCO4)n2)cc1,-9%,26%,78,?
O=C(O)c1ccccc1C(=O)N1CCN(Cc2ccc3c(c2)OCO3)CC1,nt,-16%,6,nt
CC(C)(C)OC(=O)NCc1ccc(CNC(=O)c2[nH]cnc2C(=O)NCC(=O)OCc2ccccc2)cc1,nt,28µM*,?,nt
COc1ccc(/C=N/NC(=O)c2cccc(Br)c2)cc1Cn1cc(Cl)cn1,?,?,-14,7.1µM*
Cc1ccc(OCc2cc(C(=O)NC(C)Cc3cccnc3)no2)cc1C (stereo not given),nt,2%,-19,nt
N#Cc1c(NC(=O)CSc2nnc(-c3ccncc3)n2CC2CCCO2)sc2c1CCCC2 (stereo not given),-14%,-22%,-80*,-9%
CC(=O)Nc1cccc(NC(=O)CSc2nccn2Cc2ccco2)c1,13%,-27%,-70*!,14%
SMILES,Lassa entry inh,FMDV antiviral,HCMV antiviral,Marburg entry inh
O=c1[nH]c2ccccc2n1C1CCN(C(c2ccccc2)c2nnnn2-c2ccc3c(c2)OCCO3)CC1 (stereo not given),nt,-26%,-86*,nt
COC(=O)C[C@H](NC(=O)Cn1cnc(C(=O)Nc2ccc(C)c(C)c2)n1)C(=O)OC,nt,38%,-65*,2%
Cc1c(C(=O)N(C)Cc2nccs2)sc2ncnc(NCC3CCCO3)c12 (stereo not given),nt,-19%,nt,nt
O=C(CN1CCN(c2ccccc2F)CC1)c1c[nH]c2ccc(F)cc12,?,-17%,-24,12µM*
Nc1ccc(C(=O)NN2C(=O)[C@H](Cl)C2c2ccc(Cl)cc2)cc1 (stereo not given in full),11µM*,?,-7,8.9µM*
CCOC1=C2[C@H](c3ccc(CC)cc3)N(S(=O)(=O)c3ccc(C)cc3)C[C@H]2n2c(=O)n(-c3ccccc3)c(=O)n2C1,nt,5%,17,nt
CC1CC(N(C(=O)c2ccco2)c2ccccc2)c2ccccc2N1C(=O)c1ccco1 (stereo not given),-25%,-1%,32,?
CCOC(=O)COc1ccc(Br)cc1/C=C\c1[nH]c(=O)[nH]c(=O)c1[N+](=O)[O-],12%,35µM*,40,-14%
CC1CC1c1ccc(/C=C(\C#N)C(=O)Nc2ccc(Cl)cc2Cl)o1 (stereo not given),-6%,18%,-64*,?
